# Data taken from PubChem BioAssay (Tox21).
# Results filed as inconclusive are left out. Activity calls are given as the source filed them. The call rests on the fitted dose curve.
# Assay: qHTS assay for small molecule agonists of the antioxidant response element (ARE) signaling pathway - cell viability counter screen (AID 743203); further: nearly all actives have a fitted effect of over 55% in size
# Settings: ARE-bla HepG2 viability, CellTiter-Glo luminescence, 16 h; series mostly up to 73.3 µM; viability change, negative = cytotoxic: at the top concentration
# Source text: National Center for Advancing Translational Sciences [NCATS]
# NIH Chemical Genomics Center [NCGC]
# U.S. Environmental Protection Agency [EPA]
# National Institutes of Environmental Health Sciences [NIEHS]
# National Toxicology Program [NTP]
# U.S. Food and Drug Administration [FDA]
# Oxidative stress has been implicated in the pathogenesis of a variety of diseases ranging from cancer to neurodegeneration. The antioxidant response element (ARE) signaling pathway plays an important role in the amelioration of oxidative stress. The CellSensor ARE-bla HepG2 cell line (Invitrogen) can be used for analyzing the Nrf2/antioxidant response signaling pathway. Nrf2 (NF-E2-related factor 2) and Nrf1 are transcription factors that bind to AREs and activate these genes. The CellSensor ARE-bla Hep G2 cell line contains a beta-lactamase reporter gene under control of the Antioxidant Response Element (ARE) stably integrated into HepG2 cells. The activation of the report gene under culture conditions can be detected by fluorescence intensity. This cell line has been used to screen the Tox21 10K compound library to identify agonists that induce oxidative stress. The cytotoxicity of the Tox21 compound library against the ARE-bla cell line was tested in parallel by measuring the cell viability using CellTiter-Glo assay (Promega, Madison, WI) in the same wells.
# Tox21 Assay Protocol Summary:
# ARE-bla HepG2 cells were dispensed at 2,000 cells/5 ul/well in 1536-well white wall/solid bottom plates using a Multidrop Combi (ThermoFisher Scientific, Waltham, MA) dispenser. After the assay plates were incubated at 37C/5% CO2 for 5 hrs, 23 nL of compounds dissolved in DMSO, positive controls or DMSO only was transferred to the assay plate by a pintool work station (Kalypsys, San Diego, CA). The plates were incubated at 37C/5% CO2 for 16 hrs, followed by addition of 4 ul/well of CellTiter-Glo reagent into the assay plates using a Flying Reagent Dispenser (Aurora Discovery, San Diego, CA). After 30 min incubation at room temperature, the luminescence intensity in the assay plates was measured using a ViewLux (PerkinElmer, Shelton, CT) plate reader.
# On the % scale 0 is the no-effect control and ±100 the full control effect.
row,SMILES,"viability change, negative = cytotoxic"
1,CC(C)C1CCC(O)CC1 (stereo not given),-24.9% (inactive)
2,CC(C)[C@H]1CC[C@@H](C)CC1=O,11.1% (inactive)
3,Nc1ccn([C@@H]2O[C@H](CO)[C@@H](O)[C@@H]2O)c(=O)n1,5.5% (inactive)
4,CC1(C)OC[C@@H](COC(=O)CCc2ccc(OC[C@@H](O)CNCCNC(=O)N3CCOCC3)cc2)O1,0.683% (inactive)
5,C=CC(=O)OCCCl,-2.13% [at 94.8 µM] (inactive)
6,CC(C)C[C@@H](N)C(=O)O,-6.11% [at 34.3 µM] (inactive)
7,CNCCO,6.86% (inactive)
8,O=C1NC(=O)C2CC=CCC12 (stereo not given),0.955% (inactive)
9,CC(=O)c1ccc2ccccc2c1,12% (inactive)
10,Cc1cccc(C)c1NC(=O)CC12CCCN1CCC2,0.636% (inactive)
11,Cc1ccc(-c2ccccc2C#N)cc1,8.96% (inactive)
12,CC(C)C(=O)OC(=O)C(C)C,-0.785% (inactive)
13,C[N+]12CCC(CC1)C(OC(=O)C(O)(c1ccccc1)c1ccccc1)C2 (stereo not given),-1.43% (inactive)
14,c1ccc(Cc2ccccc2)cc1,0.0498% (inactive)
15,CN1CC(=O)N/C1=N/C(=O)Nc1cccc(Cl)c1,19.2% (inactive)
16,C1CCC2(CCCCO2)OC1,-3.95% (inactive)
17,CC[N+](CC)(CC)CCOc1cccc(OCC[N+](CC)(CC)CC)c1OCC[N+](CC)(CC)CC,16.3% (inactive)
18,O=C(c1ccccc1)C1(O)CCCCC1,13.3% (inactive)
19,CNC(=O)Nc1ccc(Cl)c(Cl)c1,-1.68% (inactive)
20,[O-][n+]1cccc(CO)c1,-0.961% (inactive)

row,SMILES,"viability change, negative = cytotoxic"
1,C=COC(=O)C(C)(CC)CCC(C)C (stereo not given),-1.99% (inactive)
2,C=C[Si](OC(C)=O)(OC(C)=O)OC(C)=O,3.62% (inactive)
3,Cc1ccc(-c2ncc(Cl)cc2-c2ccc(S(C)(=O)=O)cc2)cn1,-0.766% (inactive)
4,COc1cc(C(=O)OC(COCCC(C)C)CN2CCOCC2)cc(OC)c1OC (stereo not given),1.78% (inactive)
5,NCCCC[C@H](N[C@@H](CCc1ccccc1)C(=O)O)C(=O)N1CCC[C@H]1C(=O)O,3.37% (inactive)
6,CC(C)NNC(=O)c1ccncc1,1.41% (inactive)
7,Cc1ccc(C(=O)Nc2ccc(S(=O)(=O)O)c3cc(S(=O)(=O)O)cc(S(=O)(=O)O)c23)cc1NC(=O)c1cccc(NC(=O)Nc2cccc(C(=O)Nc3cc(C(=O)Nc4ccc(S(=O)(=O)O)c5cc(S(=O)(=O)O)cc(S(=O)(=O)O)c45)ccc3C)c2)c1,2.16% (inactive)
8,CCN[C@H]1C[C@H](C)S(=O)(=O)c2sc(S(N)(=O)=O)cc21,0.304% (inactive)
9,O=S(=O)(O)c1cc(O)c(O)c(S(=O)(=O)O)c1,1.99% (inactive)
10,NC(=O)Cc1cccc2ccccc12,-0.123% (inactive)
11,COc1ccccc1OCC1CNC(=O)O1 (stereo not given),-2.5% (inactive)
12,CC(C)(C)C(=O)c1ccccc1,-5.79% (inactive)
13,O=C(CO)[C@@H](O)[C@H](O)[C@H](O)CO,-1.14% [at 94.8 µM] (inactive)
14,CCOC(=O)C(=O)CCCCCCl,-1.32% (inactive)
15,CCOc1ccc2nc(S(N)(=O)=O)sc2c1,13.8% (inactive)
16,COc1cc(C)nc(-n2nc(C)cc2OC)n1,9.91% (inactive)
17,C=CCCC(=O)O,4.97% (inactive)
18,CCCCOCCOC(=O)CCCCCCCCC(=O)OCCOCCCC,11.7% (inactive)
19,Cc1onc(-c2c(Cl)cccc2Cl)c1C(=O)Cl,4.67% (inactive)
20,CCCCCC(C)N (stereo not given),-7.8% (inactive)
